One may read the inhibition as the relative decrease from the control value, in per cent.

The source of these data is PubChem BioAssay.

The source made the active and inactive calls.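 Rule for the calls, unless noted: active = visual image review flags a hit and inhibition of aggregation exceeds 20%; inconclusive = visual hit but inhibition at or below 20%; inactive = no hit on visual image review.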 Where a SMILES comes first, the peptide text is derived from it. The star is where a group is joined. Boc = CC(C)(C)OC(=O)*

A short description of test [1]: inhibitors of TNFa-induced NFkB p65 translocation, primary screen, imaging, HUVEC, MLSMR starter and 10KST1 sets (AID 438;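 active = inhibition above 20% together with a positive visual image hit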;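 note: compound added about 3h40 before a 20 min TNFalpha stimulation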;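 for inhibition: signal is the nuclear over cytoplasmic p65 intensity ratio per well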). The following applies: HUVEC TNFa-induced p65 nuclear translocation; cell count: measured here: nuclei count (cytotoxicity indicator), at 2.08 µM; inhibition: at 2 µM, stronger effect = higher value, 0% TNFa-plus-vehicle, 100% no-TNFa wells.
Test [2] is described as follows: reduction of polyQ htt aggregates in cells – imaging, exon1htt(103Q)mCFP cells, high-content imaging, primary screen (AID 483).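 For nuclei count: percent of the per-plate median nuclei count of sample wells.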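 Note: compound exposure lasted 3 days before fixation.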 The following applies: exon1htt(103Q)mCFP cell line, aggregate imaging, at 2 µM; inhibition of aggregation: stronger effect = higher value; nuclei count: measured here: cell count, toxicity.
Test [3] is described as follows: endothelial E-selectin expression blockers – imaging, HUVEC, immunofluorescence, MLSMR starter and 10KST1 sets, primary screen (AID 487;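 active = visually confirmed hit in the image check and inhibition above 20%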;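 for inhibition: signal is fraction of cell area covered by stained E-selectin grains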;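 for nuclei count: 100% = median nuclei count of all wells on the same plate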). The following applies: HUVEC TNFalpha-induced E-selectin immunofluorescence imaging, at 2 µM; inhibition: stronger effect = higher value; nuclei count: measured here: cell number, toxicity.
The target of test [4] is Voltage-gated potassium channel subunit beta-2 (Rattus norvegicus) (UniProt P62483). The test can be described thus: inhibitors of rat Kvbeta2 reductase activity – biochemical, NADPH fluorescence, primary screen (AID 622;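 active = fluorescence slope higher than the sample average by over 3 SD, cut at about -0.22 in these data, passing the limit was not always enough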;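 note: slope of raw intensity against log time taken from 70 to 1610 s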). The conditions noted are these: recombinant KvBeta, 4-cyanobenzaldehyde reduction, at 10 µM, stronger effect = higher value.
Sequence of Voltage-gated potassium channel subunit beta-2 (Rattus norvegicus) (P62483 whole entry, looked up): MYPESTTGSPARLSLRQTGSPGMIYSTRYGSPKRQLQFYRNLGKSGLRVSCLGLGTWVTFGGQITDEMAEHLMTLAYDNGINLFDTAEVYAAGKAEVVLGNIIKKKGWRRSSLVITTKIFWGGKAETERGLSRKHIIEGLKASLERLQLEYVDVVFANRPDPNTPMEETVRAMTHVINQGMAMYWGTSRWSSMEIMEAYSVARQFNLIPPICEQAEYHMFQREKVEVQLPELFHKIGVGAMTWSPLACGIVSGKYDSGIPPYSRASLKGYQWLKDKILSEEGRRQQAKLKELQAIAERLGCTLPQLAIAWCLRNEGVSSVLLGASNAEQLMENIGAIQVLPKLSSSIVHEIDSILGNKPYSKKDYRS
Test [5] shares this target. As to the kind of experiment: enhancers of rat Kvbeta2 NADPH turnover – biochemical, NADPH fluorescence, primary screen (AID 623;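 active = NADPH fluorescence slope more negative than the mean of all samples by about 3 SD, 99.7% confidence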;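 note: fluorescence intensity change per second fitted from 20 to 320 s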). The following applies: Recombinant KvBeta, NADPH fluorescence decrease slope, 10 min; at 10 µM; stronger effect = lower value.
Test [6] addresses Alpha-2C adrenergic receptor (Homo sapiens) (UniProt P18825). The test can be described thus: compounds altering alpha2C-coupled GIRK flux – cell-based, HEK293 alpha2C/GIRK1/2, thallium flux, primary screen (AID 624;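 active = fluorescence slope after compound addition differing from the mean of all screened samples at 99.7% confidence, in either direction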;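 note: slope of fluorescence ratio to pre-addition baseline per second over 15 to 24 s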). The conditions noted are these: thallium flux BTC fluorescence, at 10 µM, actives lie on both sides.
Test [7] can be described thus: blockers of RIG-like receptor reporter activation – cell-based, Sendai virus stimulus, luciferase, 10K MLSCN set, TLR/RLR signaling modifier project, primary screen (AID 602276;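 active = inhibition at or above 50% at 10 µM; inactive = inhibition below 50%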;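 note: firefly luciferase from ISG56 promoter only with Renilla not read in this screen; 0% = Sendai virus plus DMSO and 100% = medium plus DMSO without virus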). The following applies: HEK293 RL24 IRF3 luciferase reporter, at 10 µM, stronger effect = higher value. Background: In a reporter assay the amount or activity of a reporter protein is the signal.
Test [8] in a line: TLR3 IRF3 reporter activation blockers – cell-based, poly I:C stimulus, luciferase, 10K MLSCN set, primary screen (AID 602277;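 active = inhibition of the reporter signal at or above 50%; inactive = inhibition below 50%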). The conditions noted are these: HEK293-TLR3 RL24 IRF3 luciferase reporter, at 10 µM, stronger effect = higher value.

Sequence of Alpha-2C adrenergic receptor (Homo sapiens) (P18825 whole entry, looked up): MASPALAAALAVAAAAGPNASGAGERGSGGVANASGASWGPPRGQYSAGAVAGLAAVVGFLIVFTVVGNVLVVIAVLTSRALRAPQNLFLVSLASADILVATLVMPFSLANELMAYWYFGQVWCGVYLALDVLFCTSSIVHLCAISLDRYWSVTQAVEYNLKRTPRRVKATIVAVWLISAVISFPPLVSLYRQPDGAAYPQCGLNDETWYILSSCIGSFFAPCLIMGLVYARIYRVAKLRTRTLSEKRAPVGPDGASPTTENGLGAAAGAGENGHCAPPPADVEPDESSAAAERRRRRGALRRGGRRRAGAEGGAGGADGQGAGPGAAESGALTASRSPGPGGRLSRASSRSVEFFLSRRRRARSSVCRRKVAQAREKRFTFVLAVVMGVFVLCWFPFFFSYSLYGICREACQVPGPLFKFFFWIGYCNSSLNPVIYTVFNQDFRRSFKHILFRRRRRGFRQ

In the case of `CCc1ccc(CCC(=O)Nc2ccc(C)c(C)c2)o1`, the cell count in test [1] is 255. Besides, the inhibition is 5.2% (inactive) in test [1], -34.3% (inactive) in test [3], -22.6% (inactive) in test [7] and -50% (inactive) in test [8]. Also, the inhibition of aggregation in test [2] is -4.6% (inactive). The values for the nuclei count in test [2] and in test [3] were 80.2% and 99.6%, respectively. In test [4], the fluorescence slope was -0.4 (inactive). Also, in test [5], the NADPH fluorescence slope is -5.2e-05 (inactive). In test [6], the slope is 0.006 (inactive).

As for `Cc1ccc2oc(-c3ccccc3C(=O)O)cc(=O)c2c1`, in test [1], the cell count is 363. Also, the inhibition in test [1] is 10.8% (inactive); in test [3], -59.4% (inactive); in test [7], 12.1% (inactive); in test [8] it was 5.36% (inactive). Also, in test [2], the inhibition of aggregation is 2.4% (inactive). Also, the nuclei count was determined as 107% in test [2] and 125% in test [3]. Moreover, the fluorescence slope in test [4] is -0.627 (inactive). The NADPH fluorescence slope in test [5] was -1.2e-05 (inactive). In test [6], the slope was 0.00399 (inactive).

As for `COCCNC(=O)C(c1ccc(O)cc1)N(Cc1ccco1)C(=O)CCC(=O)Nc1nccs1` (centres undefined), in test [1], the cell count came to 474. The inhibition was 6.7% (inactive) in test [1], -52.2% (inactive) in test [3], -12.6% (inactive) in test [7] and 14.7% (inactive) in test [8]. Further, in test [2], the inhibition of aggregation is 0.1% (inactive). Moreover, the values for the nuclei count in test [2] and in test [3] were 102% and 116%, respectively. For the same compound, in test [4], the fluorescence slope was -0.499 (inactive). Moreover, in test [5], the NADPH fluorescence slope is 4.7e-06 (inactive). Further, the slope in test [6] was 0.0061 (inactive).

Consider `CCCCOn1c(C)c(C(=O)OCC)c2c3nonc3ccc21`, for which, in test [1], the cell count was 596. The inhibition was -27.1% (inactive) in test [1], -12.4% (inactive) in test [3], -10.2% (inactive) in test [7] and -12.6% (inactive) in test [8]. Moreover, in test [2], the inhibition of aggregation is -30.2% (inactive). Besides, the nuclei count worked out at 116% in test [2] and 101% in test [3]. Besides, the fluorescence slope in test [4] is -0.458 (inactive). For the same compound, the NADPH fluorescence slope in test [5] is 6.8e-06 (inactive). The slope in test [6] is 0.00452 (inactive).

With `COc1ccc(-c2nc(C)sc2CC(=O)O)cc1`, the cell count in test [1] is 533. Further, the inhibition in test [1] is -15.7% (inactive); in test [3], -1.1% (inactive); in test [7], 11.4% (inactive); in test [8], 28.3% (inactive). In addition, the inhibition of aggregation in test [2] is 21% (inactive). Further, the nuclei count in test [2] turned out to be 93.9%; in test [3], 101%. The fluorescence slope in test [4] was -0.463 (inactive). Further, the NADPH fluorescence slope in test [5] was -8.6e-06 (inactive). The slope in test [6] is 0.00658 (inactive).

For the compound `O=C1N=C(N2CCOCC2)CS1`, the cell count in test [1] worked out at 309. The inhibition was 3.4% (inactive) in test [1], 36% (inactive) in test [3], 6.09% (inactive) in test [7] and 10.7% (inactive) in test [8]. Besides, the inhibition of aggregation in test [2] was -6.9% (inactive). Moreover, the nuclei count in test [2] amounted to 90.7%; in test [3] it was 95.1%. In addition, in test [4], the fluorescence slope was -0.519 (inactive). For the same compound, the NADPH fluorescence slope in test [5] was -1.2e-05 (inactive). Besides, the slope in test [6] is 0.00426 (inactive).

As to `COc1ccc(OCC(=O)N2CCN(C(=O)COc3ccc(Br)cc3)CC2)cc1`, in test [1], the cell count came out at 665. In addition, the inhibition in test [1] is -28.3% (inactive); in test [3], -13.6% (inactive); in test [7], 18% (inactive); in test [8], 20.9% (inactive). Also, in test [2], the inhibition of aggregation is -4% (inactive). In addition, the nuclei count in test [2] is 108%; in test [3], 103%. In addition, in test [4], the fluorescence slope was -0.486 (inactive). Besides, in test [5], the NADPH fluorescence slope was -3.9e-05 (inactive). The slope in test [6] is 0.00463 (inactive).

For the compound `COc1ccc2cc(C(c3nnnn3C3CCCCC3)N3CCCCCC3)c3nnnn3c2c1` (centres undefined), the cell count in test [1] worked out at 828. Also, the inhibition in test [1] was -6.7% (inactive); in test [3], -10.3% (inactive); in test [7], 7.67% (inactive); in test [8], -2.36% (inactive). Also, in test [2], the inhibition of aggregation was -7.5% (inactive). For the same compound, the nuclei count in test [2] stood at 108%; in test [3], 114%. Besides, the fluorescence slope in test [4] is -0.444 (inactive). The NADPH fluorescence slope in test [5] is -3.1e-06 (inactive). Also, in test [6], the slope is 0.00937 (inactive).

For `CC(C)Cn1c(=O)c(C(=O)Nc2ccccc2S(N)(=O)=O)c(O)c2ccccc21`, the cell count in test [1] came out at 740. Besides, the inhibition in test [1] is -1% (inactive); in test [3] it was 60.6% (active); in test [7], -1.36% (inactive); in test [8], -18.4% (inactive). In addition, the inhibition of aggregation in test [2] was -9.5% (inactive). In addition, the nuclei count came out at 99.4% in test [2] and 92.3% in test [3]. In addition, in test [4], the fluorescence slope was -0.393 (inactive). Further, in test [5], the NADPH fluorescence slope is -3.1e-05 (inactive). Moreover, the slope in test [6] is 0.00741 (inactive).

Consider `COCC(=O)N(Cc1cc2cc(OC)ccc2[nH]c1=O)c1ccccc1`, for which, in test [1], the cell count came to 412. Also, the inhibition is 4.3% (inactive) in test [1], -47.1% (inactive) in test [3], 5.46% (inactive) in test [7] and 19% (inactive) in test [8]. Besides, the inhibition of aggregation in test [2] was 1.5% (inactive). Besides, the nuclei count was 106% in test [2] and 113% in test [3]. Moreover, the fluorescence slope in test [4] was -0.453 (inactive). Also, in test [5], the NADPH fluorescence slope is -5.4e-05 (inactive). In addition, the slope in test [6] is 0.00281 (inactive).

Consider `CC(NC(=O)COc1ccc(Br)cc1)C(=O)O` (centres undefined), for which, in test [1], the cell count came out at 434. The inhibition was 6% (inactive) in test [1], -149% (inactive) in test [3], 10.1% (inactive) in test [7] and 24.7% (inactive) in test [8]. In test [2], the inhibition of aggregation was 4.7% (inactive). Also, the nuclei count is 100% in test [2] and 136% in test [3]. For the same compound, in test [4], the fluorescence slope was -0.439 (inactive). Moreover, in test [5], the NADPH fluorescence slope is -1.3e-05 (inactive). Also, in test [6], the slope is 0.00364 (inactive).

As for `COc1ccccc1N1CCN(C(=O)c2c(-c3c(Cl)cccc3Cl)noc2C)CC1`, the cell count in test [1] stood at 652. Besides, the inhibition was -11.7% (inactive) in test [1], -24.6% (inactive) in test [3], 18.3% (inactive) in test [7] and 38.3% (inactive) in test [8]. In addition, the inhibition of aggregation in test [2] is 3.7% (inactive). Moreover, the nuclei count was 90.6% in test [2] and 110% in test [3]. Besides, in test [4], the fluorescence slope is -0.377 (inactive). Besides, the NADPH fluorescence slope in test [5] was -2.9e-05 (inactive). Further, in test [6], the slope was 0.00504 (inactive).

On to `CCC(C)C(NC(=O)OC(C)(C)C)C(=O)NC(CC(C)C)C(N)=O` (stereo not drawn) (Boc-Ile-Leu-NH2; configuration not given here), for which the cell count in test [1] was 399. The inhibition in test [1] is 1.3% (inactive); in test [3], 56.6% (inactive); in test [7], -6.01% (inactive); in test [8], 10.9% (inactive). Also, in test [2], the inhibition of aggregation is 7.1% (inactive). The nuclei count in test [2] was determined as 88.9%; in test [3] it was 89.8%. Moreover, in test [4], the fluorescence slope was -0.516 (inactive). Further, the NADPH fluorescence slope in test [5] was -6.5e-05 (inactive). The slope in test [6] is 0.00654 (inactive).

In the case of `CCC1C(=O)N=C(SCC(=O)Nc2cccc3ccccc23)NC1=O` (centres undefined), in test [1], the cell count is 393. Besides, the inhibition was -4% (inactive) in test [1], -41.3% (inactive) in test [3], -15.6% (inactive) in test [7] and 0.719% (inactive) in test [8]. For the same compound, the inhibition of aggregation in test [2] was 3.1% (inactive). Further, the nuclei count stood at 101% in test [2] and 119% in test [3]. Further, in test [4], the fluorescence slope is -0.564 (inactive). Besides, the NADPH fluorescence slope in test [5] is -4.5e-05 (inactive). The slope in test [6] was 0.00593 (inactive).
